# Results: PubChem BioAssay AID738 (SRMLSC, 2007)
# Screen size: about 98,000 compounds; about 4,900 (5%) were called active. The entries come from a sample that favours actives as a whole. Unmarked numbers belong to inactive results. Rule as the data show it: active = inhibition above about 30%; inactive = the rest.
# Assay: growth inhibition of yeast control strain, primary screen, counter-screen for post-Golgi transport modulator project (AID 738)
# Conditions: efflux-deficient yeast background strain, growth absorbance A615, 16 h; at 10 µM; stronger effect = higher value
row,SMILES,inhibition
1,C=CC[n+]1c(-c2ccc(C)cc2)csc1NNC(=O)Nc1ccccc1,40.7% (active)
2,CC(Cc1cccs1)NC(=O)NC1CCCCC1 (stereo not given),4.21%
3,CCOC(=O)c1c(-c2ccccc2)csc1NC(=S)NC(=O)c1ccccc1,15.1%
4,Nc1ccccc1SCc1cc([N+](=O)[O-])cc2c1OCOC2,13.6%
5,COc1ccc(-c2nc3ccccc3n2CCC(C)C)cc1OC,44.3% (active)
6,O=S(=O)(NC1CCCCC1)c1ccc(F)c2ccccc12,35.4% (active)
7,CC1=CC(C)(C)N(C(=O)CSc2nccn2C)c2cc(C)ccc21,1.07%
8,Cc1cc(C)c2cc(CN(Cc3cccs3)Cc3nnnn3CC3CCCO3)c(=O)[nH]c2c1 (stereo not given),17%
9,CCC(=O)NC(=Nc1nc2ccccc2s1)NC(=O)CC,35.9% (active)
10,O=C1Nc2cc(Cl)c(Cl)cc2N(O)N1c1cc(Cl)cc(Cl)c1,33.2% (active)
11,Cc1cc(C(=O)Nc2ccccc2N2CCOCC2)c2ccccc2n1,6.17%
12,O=C1c2cccc3cc(Br)cc(c23)C(=O)N1Nc1ccccc1,12.1%
13,CCOc1ccc(N(CC(=O)NC2CCCCCC2)S(=O)(=O)c2c(C)[nH]c(=O)[nH]c2=O)cc1,5.91%
14,O=C(Nc1ccccc1)c1ccc2nsnc2c1,12.1%
15,Cc1ccc(C(=O)NNC(=O)OC(C)(C)C)c(Cl)c1,-3.45%
16,CCC(=O)NNc1cc(=O)c2c(=O)n(C)c(=O)n(C)c2[nH]1,0%
17,CC(=O)c1cnc(SCCN2C(=O)c3ccccc3C2=O)nc1C,-2.62%
18,Cc1ccc(SCC2=NNC(=O)C2)cc1,-3.86%
19,CC(C)C(C)NC(=O)COc1ncnc2ccccc12 (stereo not given),27.4%
20,Cc1c(NC(=O)CCCOc2ccccc2)cccc1[N+](=O)[O-],2.57%
21,CCC(=O)c1ccc(OCC(O)CN2CCN(c3cccc(C(F)(F)F)c3)CC2)cc1 (stereo not given),38.7% (active)
22,O=C(O)/C=C/C(=O)Nc1ccc(F)cc1F,11.5%
23,Cc1cccc(N(C(=O)Cc2cccs2)C(C(=O)NC2CCCC2)c2ccsc2)c1 (stereo not given),2.59%
24,c1ccc(CSc2nnc(-c3ccco3)n2Cc2ccccc2)cc1,38.6% (active)
25,c1ccc(-c2cn3cccnc3n2)cc1,10%
26,O=C(CCc1ccccc1)NCc1cccnc1,6.95%
27,O=C(/C=C/c1ccccc1)c1ccoc1,17.6%

row,SMILES,inhibition
1,Cc1ccc(Oc2ccc(N)cc2)cc1,28.3%
2,O=C(CCOc1ccccc1)NCc1ccccc1,39.4% (active)
3,CCCSc1nc2c(c(=O)[nH]c(=O)n2C)n1CCc1ccccc1,16.6%
4,COc1ccc(OC)c(Nc2nc(-c3ccc(O)c(O)c3)cs2)c1,34.6% (active)
5,S=c1nccc(-c2cc(Cl)sc2Cl)[nH]1,-1.82%
6,Cc1cccc(N2C(=O)C3C(c4ccccc4)OC4(C(=O)c5ccccc5C4=O)C3C2=O)c1 (stereo not given),-14.2%
7,CCc1ccc(CNC(=O)CCc2nc(-c3cccs3)no2)cc1,7.1%
8,O=C(Nc1ccc(Cl)cc1)c1ccsn1,25.9%
9,Cc1ccc(CNC(=O)c2ccccc2CCc2ccccc2)cc1,35.3% (active)
10,CCCC(C(=O)NCc1ccco1)N(C(=O)CNS(=O)(=O)c1ccccc1)C1CCCC1 (stereo not given),-6.03%
11,CCn1c(C)nc2c1C(=O)c1ccccc1C2=O,4.03%
12,COc1ccc(SCc2noc(C(=O)NCC3CCCO3)c2C(=O)O)cc1 (stereo not given),0.46%
13,Cc1occc1C(=O)NNC(=S)NCC(C)C,3.2%
14,Cc1noc(C)c1S(=O)(=O)N(CC(=O)Nc1ccc2c(c1)OCCO2)c1ccc(C(C)C)cc1,36.1% (active)
15,COc1cccc(-c2cc3nc4c(c(N5CCC6(CC5)OCCO6)n3n2)CCCC4)c1,77.5% (active)
16,CCOc1cc(C2C(C(=O)OC)=CN(C3CCCC3)C=C2C(=O)OC)cc(Br)c1O,38.7% (active)
17,CCCCCCC(=O)Nc1nc(C)c(-c2csc(Nc3cccc(OC)c3)n2)s1,3.51%
18,CCCn1c(SCC(=O)c2ccc3c(c2)OCCO3)nnc1C(C)C,43.7% (active)
19,O=C(Nc1ncccn1)c1cccs1,5.69%
20,CC(Oc1ccc(F)cc1F)C(=O)/C=C/N(C)C (stereo not given),-1.04%
21,Cc1nc(Cl)c2oc3ccccc3c2n1,-0.78%
22,O=C1OC(c2ccc(Cl)cc2)=N/C1=C\c1cccnc1,-10.4%
23,Cc1cc(C(=O)Nc2c(C)n(C)n(-c3ccccc3)c2=O)cs1,2.08%
24,CCC(c1nnnn1C1CCCC1)N1CCN(C(=O)c2ccco2)CC1 (stereo not given),12.4%
25,COc1cccc(Oc2ccc(N)cc2)c1,34% (active)
26,Cc1cc(C)nc(SC(C)C(=O)N/N=C/c2cccs2)n1 (stereo not given),6.8%
27,CC(C)NS(=O)(=O)c1ccc(OCC(=O)Nc2ccc3c(c2)OCCO3)cc1,3.4%

row,SMILES,inhibition
1,Cc1nn(C)c(Oc2ccccc2)c1[N+](=O)[O-],5.76%
2,Cn1sc(NC(=O)c2ccccc2)nc1=O,4.34%
3,COCCN1C(=O)c2oc3c(C)cc(C)cc3c(=O)c2C1c1cccc(O)c1 (stereo not given),4.63%
4,Cc1[nH]c(=O)c(C(=O)/C=C/c2ccccc2)c2c1CCCC2,24.5%
5,CCn1c(SCc2ccc(C)cc2)nnc1-c1nn(-c2ccccc2)ccc1=O,28.2%
6,CN(C(=O)CSc1nnc(N)s1)c1c(N)n(Cc2ccccc2)c(=O)[nH]c1=O,7.66%
7,COc1ccccc1N1CCN(C(=O)c2cc(-c3ccc(Br)cc3)on2)CC1,33.2% (active)
8,CCOC(=O)c1sc(NC(=O)CSc2ncccn2)c(C#N)c1C,21.6%
9,COc1ccc(C)cc1NC(=O)c1[nH]c(C)c(C(C)=O)c1C,55% (active)
10,COc1ccc(/C=C2/S/C(=N/N=C3\CC4CCC3(C)C4(C)C)NC2=O)cc1 (stereo not given),-0.57%
11,Cc1cc(C)cc(OCc2nnc(SCC(=O)Nc3ccccc3)o2)c1,-1.36%
12,Cc1cccc(N2CCN(C(c3ccccc3)c3nnnn3CC3CCCO3)CC2)c1C (stereo not given),44.4% (active)
13,CCC(C)NC(=O)c1c(N)n(/N=C/c2cccs2)c2nc3ccccc3nc12 (stereo not given),-2.86%
14,Cc1ccc(-c2noc(CSc3nnc(-c4cccs4)n3C)n2)cc1,5.22%
15,Cc1ccc2c(c1)c1ncnc(N3CCc4ccccc4C3)c1n2C,30% (active)
16,CCn1c(/C=C/c2ccc([N+](=O)[O-])o2)nc2ccccc2c1=O,68% (active)
17,CN1C(=O)C(CC(N)=O)N(NC(=O)c2ccc(Cl)cc2)C1=S (stereo not given),-2.73%
18,Cc1c(C(=O)N2CC(C)OC(C)C2)sc2nc(-c3ccccc3)cn12 (stereo not given),7.66%
19,CCOC(=O)N1CCN(C(=O)c2cc3c(ccc4ccccc43)oc2=O)CC1,3.76%
20,CC(=O)c1cc2c(cc1NC(=O)CN1CCCCCC1)OCO2,5.16%
21,O=C(Nc1ccccc1N1CCCCC1)c1ccc2nccnc2c1,16.6%
22,Cc1ccc(NC(=O)C(C)c2cccc(C(=O)c3ccccc3)c2)cc1 (stereo not given),9.41%
23,O=C(CSc1nc2ccccc2o1)N1c2ccccc2Sc2ccc(Cl)cc21,17%
24,CCOC(=O)N1CCN(C(=O)c2cc3c(-c4ccc(Cl)cc4)nn(C)c3s2)CC1,22.3%
25,Cc1cccc(NC(=O)CN2CCCN(S(=O)(=O)c3ccc(Br)s3)CC2)c1,41.2% (active)
26,CC(C)c1ccc(Nc2ncccc2C#N)cc1,7.46%
27,Nc1ccc(-c2sc(N)nc2-c2ccccc2)cc1,2.78%

row,SMILES,inhibition
1,CC(=O)c1sc(NC(=O)c2cccc3ccccc23)nc1C,-0.59%
2,N#Cc1ccc(-c2ccc(F)cc2)nc1Sc1ccccc1,8.35%
3,CC12c3ccccc3C(c3ccccc31)C1C(=O)N(Cc3cccnc3)C(=O)C12 (stereo not given),4.53%
4,O=C(/C=C/c1cccs1)c1cc(Cl)ccc1OC(=O)N1CCOCC1,16.3%
5,C#CCNc1nc(C(C)C)nc2c1nnn2Cc1ccccc1F,22.2%
6,Cn1c(C(=O)NCCCN2CCN(c3cccc(Cl)c3)CC2)cc2c(=O)n(C)c3ccccc3c21,95.8% (active)
7,Cc1cccc(CSc2nnc(Cn3c(=O)sc4ccccc43)n2C)c1,13.1%
8,CCOC(=O)N1CCN(C(=O)CN(c2ccc(C)c(C)c2)S(=O)(=O)c2ccccc2)CC1,-2.62%
9,CCN(CC)CCN1C(=O)C(=O)/C(=C(/O)c2cnn(-c3ccccc3)c2C)C1c1cccs1 (stereo not given),10.5%
10,CCCCCOC(=O)NCCOC(=O)Nc1ccc(C(=O)OCC)cc1,43% (active)
11,O=C(Cc1ccc(F)cc1)NC1CCCC1,20.8%
12,COC(=O)Cc1cc(=O)n(-c2nc3ccccc3s2)[nH]1,11.8%
13,CS(=O)(=O)N(CC(=O)N1CCN(Cc2ccc3c(c2)OCO3)CC1)c1ccc2c(c1)OCO2,2.83%
14,COc1ccc(N(CC(=O)N/N=C/c2cccc3c2OCCO3)S(=O)(=O)c2ccc(NC(C)=O)cc2)cc1,0.15%
15,O=C(Nc1ncc2c(n1)-c1ccccc1OC2)c1ccc(Cl)cc1,22.5%
16,Cc1ccsc1-c1nc(CSCC(=O)NCCN2CCCC2)c(C)o1,34.5% (active)
17,Cc1ccc2oc(=O)c3cnn(CC(=O)N4CCN(c5ccccn5)CC4)c3c2c1,-3.03%
18,COCCCNCC(=O)Nc1sc(C)c(C)c1C(=O)OC,5.81%
19,Cc1cc([N+](=O)[O-])c(-c2ccc(/C=N/n3cnnc3)o2)cc1Cl,19.7%
20,CCCN(CCC)CCNC(=O)c1cc2c(C)nc3ccccc3c2o1,-0.17%
21,Cc1ccc(-c2nc(C)sc2CC(=O)O)cc1,6.8%
22,Cc1nn(CC(=O)Nc2nc3ccccc3s2)c(C)c1[N+](=O)[O-],-2.54%
23,O=C(COC(=O)c1ccccc1SCC(=O)NC1CCCCC1)NC1CCCCC1,0.43%
24,COc1ccc(NC(C)=O)cc1NC(=O)CN1CCN(c2ccccn2)CC1,18.6%
